Measured values from PubChem BioAssay (Tox21).
Inconclusive results are not listed. Where a call stands in place of a potency, no number is given. Active and inactive are the calls of the source. The call rests on the fitted dose curve.

Assay: p53 small molecule agonists, cell-based qHTS assay with human liver microsomes: qHTS cell viability counter screen (AID 1963579); further: nearly all actives have a fitted effect of over 45% in size
Conditions: p53RE-bla HCT-116 viability, ATP luminescence, 16 h, HLM; series mostly up to 66 µM
Source text: National Center for Advancing Translational Sciences [NCATS]
Division of Preclinical Innovation [DPI]
U.S. Environmental Protection Agency [EPA]
National Institutes of Environmental Health Sciences [NIEHS]
National Toxicology Program [NTP]
U.S. Food and Drug Administration [FDA]
p53, a tumor suppressor protein, is activated following cellular insult, including DNA damage and other cellular stresses. The activation of p53 regulates cell fate by inducing DNA repair, cell cycle arrest, apoptosis, or cellular senescence. The activation of p53, therefore, is a good indicator of DNA damage and other cellular stresses. […] The activation of the reporter gene under culture conditions can be detected by fluorescence intensity. This cell line was used to screen the Tox21 10K compound library in the condition of presence of human liver microsomes and to identify agonists that activate the p53 signaling pathway after in vitro metabolic activation (Ooka et al., Archive of Toxicology 96:1975-1987, 2022).
Tox21 Assay Protocol Summary:
The p53RE-bla cells were dispensed at 4,000cells/3ul/well in 1536-well black-clear bottom plates. After the assay plates were incubated at 37 C, 5% CO2 incubator for 5 hours, 23 nL of compounds dissolved in DMSO, positive controls or DMSO only was transferred to the assay plate. Following compound addition, 3 uL of human liver microsomes (XenoTech, Kansas City, KS) at final concentration of 0.5 mg/mL and 1uL of B-Nicotinamide adenine dinucleotide 2'-phosphate (NADPH) at final concentration of 0.5 mg/mL were transferred to the assay plate. The plates were incubated at 37 C for 16 hours. 1 uL of LiveBLAzer detection mixture was added to each well and the plates were incubated at room temperature in the dark for 2 h. Fluorescence intensity at 460 and 530 nm emission and 405 nm excitation were measured by an Envision plate reader. For cell viability readout that measures cytotoxicity, 4 ul/well of CellTiter-Glo reagent was added into the assay plates using a Flying Reagent Dispenser. After 30 min incubation at room temperature, the luminescence intensity in the plates was measured using a ViewLux plate reader.
Potency means the concentration at half of the fitted maximal effect.

| Structure (SMILES) | Potency | activity change, negative = cytotoxicity |
| --- | --- | --- |
| N=C(N)N | inactive |  |
| C#Cc1cccc(Nc2ncnc3cc(OCCOC)c(OCCOC)cc23)c1 | inactive |  |
| CCCC(=O)O[C@]1(C(=O)CCl)[C@@H](C)C[C@H]2[C@@H]3CCC4=CC(=O)C=C[C@]4(C)[C@@]3(F)C(=O)C[C@@]21C | inactive |  |
| O=[N+]([O-])c1cccc(Cl)c1Cl | inactive |  |
| CCOc1ccc2nc(S(N)(=O)=O)sc2c1 | inactive |  |
| CCCCCCCCCCC=O | inactive |  |
| CCCc1ccc(OCC(=O)N2CCN(C(=O)COc3ccc(CCC)cc3OC)CC2)c(OC)c1 | inactive |  |
| CC(CN(CCN(CC(C)OCCO)CC(C)OCCO)CC(C)OCCO)OCCO (stereo not given) | inactive |  |
| O=S(=O)(O)c1cc(S(=O)(=O)O)c2ccc3c(S(=O)(=O)O)cc(S(=O)(=O)O)c4ccc1c2c43 |  | -2.1% [at 13.5 µM] (inactive) |
| N#CCCOCCOCCC#N | inactive |  |
| CO/N=C1\CN(c2nc3c(cc2F)c(=O)c(C(=O)O)cn3C2CC2)CC1CN (stereo not given) | inactive |  |
| CCC(C)(C)C1CCC(O)CC1 (stereo not given) | inactive |  |
| CCOc1ccc(O)cc1 | inactive |  |
| OCCN1CCN(CCO)CC1 | inactive |  |
| CCC(=O)OCCOc1ccccc1 | inactive |  |
| CCCCN(CCCC)CCC(O)c1cc2c(Cl)cc(Cl)cc2c2cc(C(F)(F)F)ccc12 (stereo not given) | inactive |  |
| CSc1ccc(Oc2ccc(S(N)(=O)=O)cc2CN(C)C)cc1C | inactive |  |
| CC1=CC(=O)CCC1 | inactive |  |
| CC(C)C[C@H](NC(=O)CNC(=O)[C@H](Cc1ccc(O)cc1)NC(=O)[C@H](CO)NC(=O)[C@H](Cc1c[nH]c2ccccc12)NC(=O)[C@H](Cc1cnc[nH]1)NC(=O)[C@@H]1CCC(=O)N1)C(=O)N[C@@H](CCCN=C(N)N)C(=O)N1CCC[C@H]1C(=O)NCC(N)=O (stereo in doubt) | inactive |  |
| C1CCC2=NCCCN2CC1 | inactive |  |

| Structure (SMILES) | Potency | activity change, negative = cytotoxicity |
| --- | --- | --- |
| COP(=O)(O)OP(=O)(O)OC | inactive |  |
| Cc1cc2c(C(C)C)c(O)c(O)c(C=O)c2c(O)c1-c1c(C)cc2c(C(C)C)c(O)c(O)c(C=O)c2c1O | 17.8 µM (active) |  |
| CC1(C)CC(O)CC(C)(C)N1[O] | inactive |  |
| N[C@@H](C(=O)N[C@@H]1C(=O)N2C(C(=O)O)=C(Cl)CS[C@H]12)c1ccccc1 |  | 3.89% [at 5.99 µM] (inactive) |
| OC(CCN1CCCCC1)(c1ccccc1)C1CC2C=CC1C2 (stereo not given) | inactive |  |
| CCCC(=O)OC(C)(C)Cc1ccccc1 | inactive |  |
| O=C(O)COc1nn(Cc2ccccc2)c2ccccc12 | inactive |  |
| CC(=O)Oc1ccc(C(=C2CCCCC2)c2ccc(OC(C)=O)cc2)cc1 | inactive |  |
| CC(C)c1ccc2c(c1)CC[C@H]1[C@](C)(CN)CCC[C@]21C | 40.8 µM (active) |  |
| C1CCC2(CCCCO2)OC1 | inactive |  |
| CCN1CCOCC1 | inactive |  |
| C[C@@H]1C[C@H]2[C@@H]3C[C@H](F)C4=CC(=O)C(Cl)=C[C@]4(C)[C@@]3(F)[C@@H](O)C[C@]2(C)[C@@]1(O)C(=O)CO | inactive |  |
| CC/C(C)=N\O[Si](C)(O/N=C(\C)CC)O/N=C(\C)CC | inactive |  |
| CCCC(CCC)(C(=O)OCC)C(=O)OCC | inactive |  |
| Nc1ccc2ccccc2c1S(=O)(=O)O | inactive |  |
| NC(N)=NCCN1CCCCCCC1 |  | 14.9% [at 0.249 µM] (inactive) |
| O=C(Cl)c1cc(Cl)cc(Cl)c1 | inactive |  |
| CCCCCCCCCCCCCCCBr | inactive |  |
| CCCCCCCCCCCCCOC(=O)CCSCCC(=O)OCCCCCCCCCCCCC |  | -3.75% [at 13.5 µM] (inactive) |
| CC1(C)O[C@@H]2C[C@H]3[C@@H]4CCC5=CC(=O)C=C[C@]5(C)[C@H]4[C@@H](O)C[C@]3(C)[C@]2(C(=O)CO)O1 | inactive |  |
